From PubChem BioAssay (NCI)
Compounds without any hit were thinned out: in the full panel of roughly 83,000, 20% have a hit.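 Negative percent growth values reflect cell death: -40 means 40% of the cells present at the start died, and -100 means all died.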 Values without a mark were called inactive. Activity calls are given as the source filed them. The calls were made as follows: active = growth percent below 10; inactive = the rest.

Tests used:
Experiment in all cases: NCI-60 one-dose screen, 48 h (100 = growth as untreated, 0 = no growth, -100 = all killed)
Details in all cases: 10 µM unless noted
[1] = test system: HT29 colon
[2] = test system: SNB-75 CNS
[3] = test system: SNB-19 CNS
[4] = test system: U251 CNS
[5] = test system: PC-3 prostate
[6] = test system: UACC-62 melanoma
[7] = test system: LOX IMVI melanoma
[8] = test system: SK-MEL-28 melanoma
[9] = test system: SK-MEL-5 melanoma

SMILES	growth [1]	growth [2]	growth [3]	growth [4]	growth [5]	growth [6]	growth [7]	growth [8]	growth [9]
N#C/C(=N\Nc1ccc(F)cc1)C(=O)Nc1cc(-c2ccccc2)nn1-c1ccccc1	8.84% (active)	-5.46% (active)	5.24% (active)	8.65% (active)	7.13% (active)	4.43% (active)	12.5%	22.1%	–
C=C(C)[C@@H]1CC[C@]2(C(=O)N3CCN(C)CC3)CC[C@]3(C)[C@H](CC[C@@H]4[C@@]5(C)CC[C@H](OP(=O)(OCC)OCC)C(C)(C)[C@@H]5CC[C@]43C)[C@@H]12	76.1%	89.7%	90.9%	78.8%	44.3%	81.6%	44.6%	104%	69.7%
C1=CC(c2nn3c(-c4ccccc4)nnc3s2)=Cc2ccccc2O1	82.1%	78.3%	74.9%	84.9%	80.5%	74%	–	30.6%	95.6%
NCCNC(=O)c1cccc(COc2ccccc2NC(=O)c2cc(Cl)c(Cl)[nH]2)c1	109%	72.5%	96.9%	88.7%	102%	87.3%	81.5%	94.8%	99.4%
CN1CCN(c2ccc(Nc3nc(NCCNS(=O)(=O)c4ccccc4)c4sccc4n3)cc2)CC1	99.6%	81.5%	98.9%	103%	95.4%	96.4%	108%	104%	97.4%
CCOC(=O)Nc1ccc2c(ccn2C(=O)c2cccc(F)c2)c1	1.15% (active)	13.2%	27.8%	25.7%	42%	32.3%	49.4%	61.5%	27.7%
C#Cc1cc(C(=O)Nc2ccc(CNCCN3CCOCC3)c(C(F)(F)F)c2)ccc1C	68.8%	76%	96.1%	80.7%	89.3%	93.9%	1.04% (active)	93.6%	94.2%
C#C[C@]1(O)CC[C@H]2[C@@H]3CC=C4c5sc(Nc6ccc(C)cn6)nc5CC[C@]4(C)[C@H]3CC[C@@]21C	1.03% (active)	-12.2% (active)	-21.2% (active)	-1.79% (active)	-27.3% (active)	-24.8% (active)	-61.7% (active)	-72.4% (active)	–
Cc1csc(/N=C(N)/N=C(\N)c2cccs2)n1	116%	94.3%	103%	97%	92.3%	94.7%	104%	117%	99.5%
CN1CCN(CCCCCC(=O)Nc2nc(-c3cccc(NS(=O)(=O)c4cccc5c(N(C)C)cccc45)c3)cs2)CC1	15.8%	76.7%	83.7%	65%	67.4%	83.2%	-84.8% (active)	-61.1% (active)	71%
O=C(CCCCCCNC(=O)C(O)(O)C(F)(F)F)Nc1ccc(-c2ccccc2)cc1	4.75% (active)	40.4%	15.2%	-3.64% (active)	28.7%	-61.4% (active)	-77.4% (active)	5.07% (active)	-41.5% (active)
NS(=O)(=O)c1ccc(Nc2nc(Nc3ccccc3)nc(N3N=C(c4ccc(Cl)cc4)CC3c3ccc(Cl)cc3)n2)cc1 (stereo not drawn)	9.63% (active)	68%	61.1%	61.3%	43%	97.6%	12.6%	47.1%	51.9%
C[C@H](Nc1ncnc2ccc(-c3cnc(Cl)c(NS(C)(=O)=O)c3)cc12)c1ccccc1	-28.9% (active)	-3.07% (active)	-44.3% (active)	-52.6% (active)	2.25% (active)	-57.8% (active)	-60.4% (active)	-18.2% (active)	-92.7% (active)
CCCCCCN1C=C/C(=C\C(=O)n2ccc3ccccc32)c2ccccc21	65.1%	65.8%	56.7%	46.9%	–	57.9%	18.7%	101%	30.8%
Cn1cc(-c2nnc(N)nc2-c2c[nH]c3ccc(F)cc23)c2cc(Br)ccc21	3.17% (active)	0.251% (active)	25.6%	17.5%	22.6%	30.3%	29%	60.4%	4.51% (active)
Cc1ccc(C(=O)Nc2ccc(CNCCN3CCNCC3)c(C(F)(F)F)c2)cc1C#Cc1cnc2cccnn12	5.76% (active)	42.5%	8.65% (active)	-6.31% (active)	23.8%	-41% (active)	-86.1% (active)	-68% (active)	-87.1% (active)
CCCc1[nH]c(-c2cc(N)ccc2Cl)c2c1C(=O)CCCC2	104%	89.2%	100%	102%	85.6%	82.1%	107%	102%	–
COc1ccc(C2CC(c3cccc(OCCCCOc4cccc(C5=NOC(c6ccc(OC)cc6)C5)c4)c3)=NO2)cc1 (stereo not drawn)	69.8%	101%	92%	77.3%	99.8%	68.8%	17.9%	102%	97.5%
CCc1cc2c(cc1Cl)nc1c(=O)[nH]c(=O)nc-1n2CCOCC(C)C	24.3%	92.5%	85%	73.9%	68.9%	72.1%	49.8%	87%	34.4%
Cc1csc(/N=C(N)/N=C(\N)c2cccc(Br)c2)n1	97.4%	72.8%	79.2%	91.5%	87.9%	74.5%	90.4%	92.1%	97.6%
O=C(Nc1ccccc1)Nc1nc2ccc([N+](=O)[O-])cc2[nH]1	84.4%	84.9%	66.3%	55.5%	–	44%	57.2%	61.6%	40.4%
CC(=O)c1cc(C(=O)N2c3ccccc3Sc3ccccc32)n2c1ccc1ccccc12	30%	38.7%	57.8%	48.6%	46.1%	33.9%	58.9%	61.1%	44.1%
COc1ccc2[nH]cc(/C=N/Nc3ccnc4cc(Cl)ccc34)c2c1	-42.3% (active)	-94.1% (active)	-100% (active)	-83.3% (active)	-86.4% (active)	-98.3% (active)	–	-100% (active)	-100% (active)
Cn1cc(-c2nn3cc(-c4ccncc4)nc3s2)c2cc(F)ccc21	68.8%	65%	90.1%	98.3%	68.3%	75.9%	10.5%	–	87.6%
COc1cccc(N2CCN(C3=C(Cl)C(=O)c4ncccc4C3=O)CC2)c1	108%	85.1%	90.8%	90.5%	–	84.3%	28.6%	105%	97.3%
COc1ccc(Cn2cc(C#N)c(N)c2C(C)=O)cc1	112%	84.5%	85.8%	109%	105%	87.1%	98.6%	–	100%
CCCCc1nc2c(N)nc3ccccc3c2n1Cc1cccc(CN)c1	17.4%	15.1%	63.2%	38.5%	53.3%	76.3%	18.1%	59.4%	55%
